HEK293 tox = qHTS of GLP-1 Receptor Inverse Agonists: Cytotox Screen | Potency, µM (titrated, usually from 38.3 µM), for inactives: at the highest dose activity change, negative = inhibition, actives largely listed as inhibitors | actives 0.13% (n = 410,000) | HEK293 cAMP-luciferase reporter cells, luminescence, 24 h;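 further: loss of luciferase light is scored as toxicity; on the % scale 0 is the no-effect control and ±100 the full control effect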
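Compound-treated cells are incubated 24 hr at 37 deg C under 5% CO2 after a 12 hour attachment period, then luciferase detection reagent is added and luminescence is measured following 12 min at room temperature; lowered signal indicates toxicity.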
KAT2A inh = qHTS Assay for Inhibitors of GCN5L2. Histone acetyltransferase KAT2A (Homo sapiens), Q92830. GCN5L2 HAT assay, ThioGlo1 CoA-SH fluorescence. Potency, µM (titrated, usually from 58.9 µM), for the others: top-dose activity change, negative = inhibition, actives largely listed as inhibitors. actives 0.21% (n = 390,000). AID 504327, 2011; further: on the % scale 0 is the no-effect control and ±100 the full control effect
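ThioGlo1-coupled HAT assay: 20nM GCN5L2, 70uM acetyl-CoA, 75uM H3(1-25) peptide, pH 7.5. Fluorescence read at 340/540nm at start and after 20 min at room temperature.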
PTHR1 agonist = qHTS for PTHR1 Agonists: Primary Screen; HEK293 GP2 PTHR1 cells, GloSensor cAMP luminescence, 1 h; Potency, µM (series often up to 115 µM), without a hit: at the highest dose activation, actives largely listed as activators; AID 743266, 2014; actives 0.075% (n = 410,000); Parathyroid hormone/parathyroid hormone-related peptide receptor (Homo sapiens), Q03431; further: nearly all actives have a fitted effect of over 55% in size
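HEK-293-derived GP2 cells expressing PTHR1 and a GloSensor cAMP reporter, 3,000/well, plated overnight, given luciferin plus IBMX (each 0.5 mM as added) for 1 h at 37 °C, then compound for 1 h at 37 °C. Luminescence was read after 15 min at room temperature.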
RGS4 inh = Inhibitors of Regulator of G Protein Signaling (RGS) 4: qHTS; AID 504845, 2011; actives 0.039% (n = 390,000); Transcreener GDP fluorescence polarization, RGS4-accelerated GTP hydrolysis; Potency, µM (highest dose often 114 µM), for inactives: top-dose activity change, negative = inhibition, most hits filed as inhibitors; further: on the % scale 0 is the no-effect control and ±100 the full control effect; nearly all actives have a fitted effect of over 75% in size
Target sequence (P49798 whole entry, looked up): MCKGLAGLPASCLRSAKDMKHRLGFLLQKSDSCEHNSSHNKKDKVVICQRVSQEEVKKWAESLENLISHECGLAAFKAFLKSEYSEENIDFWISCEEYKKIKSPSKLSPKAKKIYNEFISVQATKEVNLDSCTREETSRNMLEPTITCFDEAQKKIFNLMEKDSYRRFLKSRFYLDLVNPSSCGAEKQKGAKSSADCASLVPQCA
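MLSMR compounds (23 nl, pin-transferred) preincubated 10 min at room temperature with a 500nM (2x) first reagent, then RGS4 at 900nM (2x) plus Transcreener GDP mix added; fluorescence polarization (620/688 nm) read before and after 90 min at 30 °C.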
GLP-1R agonist = qHTS of GLP-1 Receptor Agonists | actives 0.007% (n = 380,000) | AID 624172, 2012 | Potency, µM (doses to about 45.6 µM), for inactives: at the top dose activation, usual class: activators | HEK293 GLP-1R CRE-luciferase, luminescence, 4-6 h; cells express a hypersensitive GLP-1R form; further: % of control where 0% means no effect
Target sequence (P43220 whole entry, looked up): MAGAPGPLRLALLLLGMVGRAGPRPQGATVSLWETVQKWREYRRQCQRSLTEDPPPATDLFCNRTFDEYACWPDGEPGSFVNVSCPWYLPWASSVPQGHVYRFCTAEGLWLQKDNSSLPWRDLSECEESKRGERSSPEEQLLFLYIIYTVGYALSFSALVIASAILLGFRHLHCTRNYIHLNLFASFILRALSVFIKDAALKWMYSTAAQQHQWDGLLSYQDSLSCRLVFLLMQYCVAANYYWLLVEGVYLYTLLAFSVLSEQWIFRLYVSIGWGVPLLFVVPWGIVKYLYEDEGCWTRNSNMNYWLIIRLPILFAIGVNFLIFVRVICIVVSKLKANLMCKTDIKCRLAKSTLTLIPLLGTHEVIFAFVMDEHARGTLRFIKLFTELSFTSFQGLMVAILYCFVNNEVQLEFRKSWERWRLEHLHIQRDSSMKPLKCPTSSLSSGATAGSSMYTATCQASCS
GLP-1R inv ag = qHTS of GLP-1 Receptor Inverse Agonists (Inhibition Mode); Glucagon-like peptide 1 receptor (Homo sapiens), P43220; HEK293 GLP-1R CRE-luciferase, luminescence, 24 h; GLP-1R form is constitutively active; Potency, µM (highest dose often 38.3 µM), for the others: at the top dose activity change, negative = inhibition, hits mostly inhibitors; actives 1.6% (n = 410,000); further: on the % scale 0 is the no-effect control and ±100 the full control effect; nearly all actives have a fitted effect of over 55% in size
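Constitutively active GLP-1R drives a cAMP-responsive luciferase in stably transfected HEK293 cells; test compounds are added after overnight (12 h) attachment and left 24 hr, and signal loss in luminescence marks inhibition.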
Numbers without * were called inactive; i = inactive; ? = inconclusive; . = not tested or not shown; ! = repeats disagree; [ ] = remark or other dose. Rows were chosen to be rich in hits. Some 1.8% of all compounds tested hit in one or more screens of this group. The call rests on the fitted dose curve; in most records, active means well fitted curve in the direction sought with a large enough effect; inconclusive means small, poorly fitted or top-dose-only effect, or another doubt; inactive means no such curve, though single readings can be large; an effect the other way counts as inactive or inconclusive. Potency means the concentration at half of the fitted maximal effect.

SMILES | HEK293 tox | KAT2A inh | PTHR1 agonist | RGS4 inh | GLP-1R agonist | GLP-1R inv ag
O=C(Nc1ccccn1)C1(c2ccccc2)CCCC1 | -15% | 2% | i | 14% | -12% | ?
CCNC(=S)Nc1cc2oc3ccccc3c2cc1OC | ? | ? | i | -17% | 5% | ?
O=C(CN1CCN(Cc2ccc3c(c2)OCO3)CC1)N1CCc2[nH]c3ccc(F)cc3c2C1 | -18% | 3% | i | -18% | -5% | 8.9µM*
CCn1c(SCC(=O)Nc2nccs2)nnc1-c1ccc(S(=O)(=O)N2CCCCCC2)cc1 | -16% | 1% | -10% | 12% | -6% | -9%
CN(C)CCNc1nc2sc3c(c2c(=O)n1Cc1ccccc1)CCCCC3 | ? | -15% | i | -10% | 11% | 1.1µM*
COc1oc(=O)c2cc(N)ccc2c1Cl | . | -11% | . | . | . | .
CCCCCCCCCCCCCCCC(=O)OC(CC(=O)O)C[N+](C)(C)C (stereo not given) | -2% | -4% | -15% | 19µM*! | -9% | ?
COc1ccc(C2NCCc3c2[nH]c2ccccc32)cc1COc1ccc(F)cc1 (stereo not given) | ? | -1% | i | -10% | 1% | ?
COc1ccc(-c2cc(OC(=O)c3cccc(Cl)c3)c3c(C)oc(C)c3c(=O)c2)cc1 | 1% | -13% | -14% | -41% | . | 6%
C=C[C@@]1(C)CC(=O)[C@]2(O)[C@@]3(C)[C@@H](O)CCC(C)(C)[C@@H]3[C@H](O)[C@H](OC(C)=O)[C@@]2(C)O1 | 3% | 1% | ? | -5% | 1.3µM* | 37%
C=CCN1C(=O)C(Cc2ccc(OCC)cc2)S/C1=N\N=C\c1cccs1 (stereo not given) | 1% | 4% | i | 22% | -3% | 10µM*
O=C(Nc1cccc(Br)c1)c1ccc(CN2CCc3ccccc3C2)cc1 | -15% | -9% | -79% | 32% | 1% | 2.2µM*
O=C(NC1CCCC1)C(c1ccc(F)cc1)N1CCC(O)(c2ccc(Cl)cc2)CC1 (stereo not given) | -9% | . | i | . | . | -16%
CCCCC[C@H](C)N1C[C@@H](COCc2ccccc2)Oc2cc(N3CC[C@@H](O)C3)ccc2S1(=O)=O | ? | . | i | . | -3% | 10µM*
Cc1ccc(NS(=O)(=O)c2ccc(C(=O)N3CCCN(C)CC3)cc2)cc1 | 0% | -3% | -11%[57.5 µM] | 31% | 0% | 5.6µM*
CC1(Cn2ccnn2)[C@H](C(=O)O)N2C(=O)C[C@H]2S1(=O)=O (stereo not given in full) | . | -13% | . | . | -2% | .
COc1cc(/C=C2\SC(=Nc3ccccc3)N(CCc3c[nH]c4ccccc34)C2=O)ccc1OC(C)C(=O)O (stereo not given) | -6%[1.53 µM] | ? | -17% | ? | -9% | 11%
Cc1cc(C)n2cnnc2n1 | -4% | 1% | -14% | -1% | -3% | 9%
CC(C)(C)NC(=O)C(c1c[nH]c2ccccc12)N(C(=O)Cn1nnc(-c2ccc(Cl)cc2)n1)c1ccccc1F (stereo not given) | -19% | -14% | -5% | -6% | -22% | 5µM*
Clc1ccc(C(c2ccccc2)c2c[nH]c3ccccc23)s1 (stereo not given) | -17% | -1% | -6% | 1% | -7% | ?
Cc1ccc(C(=O)c2c(N)c(C(=O)Nc3ccccc3Cl)c3ccccn23)cc1 | 11% | -10% | i | -8% | . | 5%
CCC(C)Oc1nc(C)cc(C)c1S(=O)(=O)c1ccccc1C (stereo not given) | 7% | -21% | -1% | 10% | 2% | 8.9µM*
COc1ccc(-c2[nH]c3ccccc3c2SCCNC(=O)c2cc3ccccc3oc2=O)cc1 | -16% | -5% | i | 16% | -2% | ?
O=C(NC1CCCCC1)c1cc(C2CC2)nn1-c1ccccc1 | 0% | -2% | -7% | 6% | 6% | 5.6µM*
O=C(N/N=C(\CC(=O)c1cccs1)C(F)(F)F)c1cccnc1 | 3% | -8% | -14% | -16% | 4% | 2.2µM*
SMILES | HEK293 tox | KAT2A inh | PTHR1 agonist | RGS4 inh | GLP-1R agonist | GLP-1R inv ag
CC1CCCCC1NC(=S)NC(=O)c1cccs1 (stereo not given) | ? | -6% | -70% | -17% | 6% | 8.9µM*
Cc1cccc(-c2ccc3[nH]c4c(c3c2)CCN2C[C@@H]([C@H](C)O)[C@@H](N(C)C(=O)NC3CCCCC3)C[C@@H]42)c1 | 12% | . | 4% | . | -2% | ?
OC(CNCc1ccc(-c2ccccc2)cc1)c1ccccc1 (stereo not given) | ? | -10% | i | 7% | ? | 10µM*
CCOC(=O)c1c(Nc2cc(C)cc(C)c2)nnc(-c2ccccc2)c1-c1ccccc1 | -5% | -8% | -11% | 3% | 12% | 7.9µM*
COCCNC(=O)c1ccc(CN2CCC(Cc3ccccc3)CC2)cc1 | 20% | -9% | i | -5% | -5% | -18%
CCOc1ccc(OCC)c(S(=O)(=O)NCCOC23CC4CC(CC(C4)C2)C3)c1 | -13% | -4% | -18% | -17% | 0% | 4µM*
COc1ccccc1CN1CC(=O)N2CSC[C@H]2C1=O | -11% | 7% | i | 17% | 13% | -5%
COc1cccc(C(=O)Nc2nnc(-c3ccc(Cl)cc3)o2)c1 | -29% | -7% | -6% | -33% | -2% | 10µM*
C=CCSc1ccccc1C(=O)Nc1ncn[nH]1 | 16% | -4% | -33% | 9% | 0% | 2%
CCCN(CCC)C(=O)Cn1c(=O)n(-c2ccc(OC)cc2OC)c(=O)c2c3c(sc21)CCC3 | -8% | -8% | -13% | -16% | 0% | 14%
Cc1cc(NC(=O)c2cccc(COc3ccc(Br)cc3)c2)no1 | -35% | 3% | -46% | -3% | -3% | 1µM*
CC(C)[C@H](NC(=O)[C@@H](Cc1c[nH]c2ccccc12)NC(=O)[C@H](Cc1ccc(O)cc1)NC(=O)[C@@H](N)CC(=O)O)C(=O)N[C@H](Cc1c[nH]c2ccccc12)C(=O)N[C@H](Cc1c[nH]c2ccccc12)C(=O)N[C@@H](CCCCN)C(N)=O | . | -2% | . | . | . | .
COc1ccc(CN(C)C(=O)C(Cc2ccccc2)NC(=O)c2ccccc2)c(OC)c1OC (stereo not given) | -9% | . | -64% | . | 2% | ?
O=C(Nc1ccccc1F)c1nc(S(=O)(=O)Cc2ccccc2F)ncc1Cl | ? | -9% | -49% | ? | . | 11µM*
